The values that follow come from PubChem BioAssay (NCATS).

One test deals with HaCat. The test can be described thus: Cytotoxic Profiling of Annotated Libraries Using Quantitative High-Throughput Screening (AID 1296008). Also: nearly all actives have a fitted effect of over 60% in size. Particulars: Five cell lines viability, CellTiter-Glo ATP luminescence, 48-72 h; max response: stronger effect = lower value. The method, boiled down: (§1)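 Cytotoxicity was measured as CellTiter-Glo ATP luminescence, read after 10 min at room temperature. Compound treatment of the cells lasted 48 or 72 hr at 37 degrees Celsius in a qHTS format.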

Test [1] deals with NIH3T3. The test is described as above. Conditions: Five cell lines viability, CellTiter-Glo ATP luminescence, 48-72 h; max response: stronger effect = lower value. The method, boiled down: as §1
In another test the test system is MCC-13. Kind of test: qHTS assay to identify novel small-molecules to repurpose for Merkel cell carcinoma treatment (AID 1296009). Also: nearly all actives have a fitted effect of over 60% in size. Also: potency is read from the fitted curve at half-maximal effect. Conditions: MCC and control cell lines, CellTiter-Glo viability, 72 h; series mostly up to 46 µM. The method, boiled down: (§2)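 72 hr, 37 degree celsius; NPC 8-pt / MIPE 11-pt dose response; compound pinned in DMSO; CellTiter-Glo, 10 min RT, luminescence; normalized to no-cell and DMSO controls.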
(qHTS replaces the single test concentration by a dilution series.)

Another test has as its system MCC-26. The test is described as above. Particulars: MCC and control cell lines, CellTiter-Glo viability, 72 h; series mostly up to 46 µM. A digest of the protocol: as §2
On the technique in general: Cellular ATP, detected with luciferase, serves as a proxy for viable cell number.

The test system of a further test is MKL-1. The test is described as above. Conditions: MCC and control cell lines, CellTiter-Glo viability, 72 h; series mostly up to 46 µM. The method, boiled down: as §2
For the next test, the system named is MKL-2. Described as above. Conditions: MCC and control cell lines, CellTiter-Glo viability, 72 h; series mostly up to 46 µM. The method, boiled down:
as §2

The next test deals with UISO. The test is described as above. Conditions: MCC and control cell lines, CellTiter-Glo viability, 72 h; series mostly up to 46 µM. A digest of the protocol: as §2
Another test concerns WaGa. Described as above. Particulars: MCC and control cell lines, CellTiter-Glo viability, 72 h; series mostly up to 46 µM. A digest of the protocol:
as §2

The subject of a further test is C33A. The test can be described thus: Primary qHTS to identify gynecologic anti-cancer compounds using libraries of approved drugs and bioactive compounds (AID 1345084). Also: nearly all actives have a fitted effect of over 55% in size. Also: potency is read from the fitted curve at half-maximal effect. Particulars: Gynecologic cancer cell panel viability, ATPlite luminescence, 48 h; series mostly up to 57.5 µM. The method, boiled down:
(§3)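 Measured: luminescence after ATPlite addition (15 min, RT). Exposure: 48 h, 37 C, 5% CO2.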

In the next test the test system is CAOV3. The test is described as above. Particulars: Gynecologic cancer cell panel viability, ATPlite luminescence, 48 h; series mostly up to 57.5 µM. A digest of the protocol:
as §3

In a further test the test system is CASKI. Described as above. Conditions: Gynecologic cancer cell panel viability, ATPlite luminescence, 48 h; series mostly up to 57.5 µM. A digest of the protocol: as §3
Another test concerns Es-2. The description is as above. Particulars: Gynecologic cancer cell panel viability, ATPlite luminescence, 48 h; series mostly up to 57.5 µM. A digest of the protocol:
as §3

The subject of the next test is HeLa. The description is as above. Particulars: Gynecologic cancer cell panel viability, ATPlite luminescence, 48 h; series mostly up to 57.5 µM. A digest of the protocol:
as §3

Test [2] concerns Hek293T. The test is described as above. Conditions: Gynecologic cancer cell panel viability, ATPlite luminescence, 48 h, control line for the selectivity index; series mostly up to 57.5 µM. A digest of the protocol:
as §3

For the next test, the system named is JEG-3. Described as above. Particulars: Gynecologic cancer cell panel viability, ATPlite luminescence, 48 h; series mostly up to 57.5 µM. The method, boiled down: as §3
A further test has as its system OV90. The description is as above. Conditions: Gynecologic cancer cell panel viability, ATPlite luminescence, 48 h; series mostly up to 57.5 µM. A digest of the protocol: as §3
A further test relates to KB-3-1. The test can be described thus: Cytotoxic Profiling of Annotated Libraries Using Quantitative High-Throughput Screening (AID 1296008). Also: nearly all actives have a fitted effect of over 60% in size. Particulars: Five cell lines viability, CellTiter-Glo ATP luminescence, 48-72 h; max response: stronger effect = lower value. The method, boiled down:
as §1

In test [3] the test system is HEK293T. The test can be described thus: qHTS assay to identify novel small-molecules to repurpose for Merkel cell carcinoma treatment (AID 1296009). Also: nearly all actives have a fitted effect of over 60% in size. Also: potency is read from the fitted curve at half-maximal effect. Conditions: MCC and control cell lines, CellTiter-Glo viability, 72 h; at 44.8 µM (top of the series) unless noted. The method, boiled down:
as §2

Test [4] concerns NIH3T3. Described as above. Conditions: MCC and control cell lines, CellTiter-Glo viability, 72 h; at 44.8 µM (top of the series) unless noted. The method, boiled down:
as §2

SMILES strings stand for the structures. Results filed as inconclusive are left out. Unmarked numbers belong to inactive results. The source made the active and inactive calls. Calls follow the shape of the dose curve; as a rule, active = well fitted curve in the direction sought with a large enough effect; inconclusive = small, poorly fitted or top-dose-only effect, or another doubt; inactive = no such curve, though single readings can be large; an effect the other way counts as inactive or inconclusive.
% is scaled to controls: 0 for no effect and ±100 for the full control effect.

Take `COC(=O)c1ccc(NC(C)=O)cc1OC`: the max response in the test on HaCat was -9.21%; in the test with NIH3T3 [1] it was -16.1%. The Potency entry in the test with MCC-13, in the test with MCC-26, in the test on MKL-1, with MKL-2, in the test on UISO and in the test on WaGa was “inactive” in each case. Also, the Potency entry with C33A, in the test on CAOV3, in the test with CASKI, in the test with Es-2, with HeLa and in the test on Hek293T [2] was “inactive” each time. For the same molecule, the Potency entry in the test with JEG-3 and in the test with OV90 was “inactive” each time.
Take `CC(C)C(=O)Nc1cccc(C2CN3CCSC3=N2)c1` (configuration not stated): the max response in the test on HaCat was -7.7%; in the test with NIH3T3 [1] it was -0.0334%. The Potency entry in the test with MCC-13, in the test on MCC-26, in the test with MKL-1, in the test with MKL-2, in the test on UISO and in the test on WaGa was “inactive” each time. The Potency entry in the test with C33A, in the test with CASKI, in the test with Es-2, in the test with HeLa, in the test with Hek293T [2] and with JEG-3 was “inactive” throughout. Also, in the test on OV90, the Potency entry is “inactive”.
Regarding `CC(=O)N(CC(=O)N(C)C)c1ccccc1`, the results for the max response in the test with HaCat and in the test with NIH3T3 [1] were -4.61% and 1.94%, respectively. The Potency entry in the test with MCC-13, in the test with MCC-26, in the test with MKL-1, with MKL-2, in the test with UISO and in the test with WaGa was “inactive” throughout. The Potency result in the test with C33A, with Es-2, in the test with HeLa and in the test on Hek293T [2] was “inactive” throughout.
Take `CN1Cc2cc(C(=O)N3CCC(C4CCNCC4)CC3)ccc2NC(CC(=O)O)C1=O` (configuration not stated): the max response in the test with HaCat was -7.2%; in the test on NIH3T3 [1] it was -2.76%. Besides, the Potency entry in the test on MCC-13, in the test on MCC-26, in the test with MKL-1, in the test on MKL-2, in the test on UISO and in the test with WaGa was “inactive” in each case. Also, the Potency entry with C33A, in the test with CAOV3, in the test on CASKI, in the test with Es-2, in the test with HeLa and with Hek293T [2] was “inactive” each time. In addition, the Potency entry with JEG-3 and in the test on OV90 was “inactive” in each case.
For `COC(=O)c1cc(Cl)ccc1NS(=O)(=O)C(F)(F)F`, the max response in the test with HaCat was -18%; with NIH3T3 [1], -7.02%. Further, the Potency result with MCC-13, with MCC-26, with MKL-1, in the test with MKL-2, in the test with UISO and in the test with WaGa was “inactive” each time. In addition, the Potency entry with CASKI, in the test on Hek293T [2], in the test on JEG-3 and in the test on OV90 was “inactive” throughout. For the same molecule, the Potency with CAOV3 was 25.1 µM (active).
On to `O=C(Nc1ccc(S(=O)(=O)N2CCOCC2)cc1)c1cc(Cl)ccc1NS(=O)(=O)c1ccc(Cl)s1`, for which the max response in the test on KB-3-1 was -23.1%. For the same molecule, the result with NIH3T3 [1], in the test on HEK293T [3] and in the test with NIH3T3 [4] was inactive. Also, the Potency result in the test on MCC-13, in the test on MCC-26, in the test on MKL-1, in the test on MKL-2, in the test with UISO and in the test with WaGa was “inactive” in each case. For the same molecule, the Potency result with CAOV3, with CASKI, in the test on Es-2, in the test on HeLa, with Hek293T [2] and in the test on JEG-3 was “inactive” in each case. Besides, the Potency entry with OV90 is “inactive”.
In the case of `CCNC(=O)NCCCOc1cccc(CN2CCCCC2)c1`, the max response in the test with KB-3-1 is -12.8%. Besides, the molecule was called inactive in the test with NIH3T3 [1] and in the test with NIH3T3 [4]. The Potency entry with MCC-13, in the test with MCC-26, in the test with MKL-1, with MKL-2, in the test with UISO and in the test with WaGa was “inactive” each time. For the same molecule, the Potency entry in the test with C33A, with CAOV3, in the test with CASKI, with Es-2, in the test on HeLa and in the test on Hek293T [2] was “inactive” each time. Also, the Potency entry in the test with JEG-3 was “inactive”.
For `CN(C)CCOC(c1ccccc1)c1ccc(Br)cc1` (configuration not stated), the figures for the max response in the test with HaCat and in the test with NIH3T3 [1] were 1.11% and -1.24%, respectively. Moreover, the Potency result in the test on MCC-13, in the test on MCC-26, in the test with MKL-1, in the test with UISO, in the test on C33A and in the test with CAOV3 was “inactive” each time. Further, the Potency entry in the test with CASKI, with Es-2, with HeLa, in the test with Hek293T [2] and with JEG-3 was “inactive” in each case. The values for the Potency with WaGa and in the test on OV90 were 23.7 µM (active) and 12.6 µM (active), respectively.
As for `OC1(c2ccccc2)CCNCC1`, in the test with HaCat, the max response is -1.01%. Moreover, the molecule was called inactive with NIH3T3 [1] and in the test with NIH3T3 [4]. Also, the Potency result in the test with MCC-13, in the test on MKL-1, in the test on MKL-2, in the test on UISO, in the test with WaGa and in the test on C33A was “inactive” in each case. For the same molecule, the Potency entry with CAOV3, in the test with CASKI, in the test on Es-2, with HeLa, in the test with Hek293T [2] and in the test with JEG-3 was “inactive” throughout. Moreover, the Potency entry in the test with OV90 was “inactive”.
In the case of `O=C(OCC(O)CO)c1ccccc1Nc1ccnc2c(C(F)(F)F)cccc12` (configuration not stated), the max response is -6.27% with HaCat and -7.27% in the test with NIH3T3 [1]. Also, the Potency entry in the test with MCC-13, in the test on MCC-26, in the test with UISO, in the test on WaGa, in the test with C33A and in the test on CAOV3 was “inactive” in each case. Also, the Potency result in the test with CASKI, in the test with Es-2, in the test on HeLa, in the test on Hek293T [2], in the test with JEG-3 and in the test on OV90 was “inactive” each time.
For `CC(=O)/C=C/C=C1/C2CCC(C2)C1(C)C` (configuration not stated), the max response with HaCat was -7.21%; in the test with NIH3T3 [1], -0.501%. The Potency result with MCC-13, with MCC-26, with MKL-1, in the test on UISO, in the test on C33A and in the test with CAOV3 was “inactive” each time. The Potency result with CASKI, with Es-2, in the test with HeLa, with Hek293T [2], in the test on JEG-3 and in the test on OV90 was “inactive” each time.
Take `COc1cccc2c1[C@@H]1CN(CCCCn3c(=O)[nH]c4c(sc5ncc(-c6ccccc6)nc54)c3=O)C[C@@H]1CO2`: the max response with KB-3-1 is 2.96%.
For the molecule `Cc1nc2n(c(=O)c1CCN1CCC(C(=O)c3ccc(F)cc3)CC1)CCS2`, the max response in the test with HaCat was 1.44%; in the test on NIH3T3 [1] it was -4.75%. In addition, the Potency result with MCC-13, in the test with MCC-26, with MKL-1, in the test on UISO, with C33A and in the test on CAOV3 was “inactive” throughout. The Potency entry with CASKI, in the test with Es-2, in the test with HeLa, with Hek293T [2] and in the test on JEG-3 was “inactive” each time.
With `COc1c(C)c2c(c(O)c1C/C=C(\C)CCC(=O)OCCN1CCOCC1)C(=O)OC2`, in the test with HaCat, the max response was -40.9%. Moreover, the Potency in the test on MCC-13 is 0.944 µM (active). Besides, the Potency entry with MKL-1, in the test with MKL-2, in the test on WaGa, in the test on CAOV3 and with JEG-3 was “inactive” throughout.
As for `CN(C)[C@@H]1C(=O)C(C(N)=O)=C(O)[C@@]2(O)C(=O)C3=C(O)c4c(O)cccc4C[C@H]3C[C@@H]12`, the values for the max response in the test with HaCat and in the test with NIH3T3 [1] were -5.74% and 1.19%, respectively. Also, the Potency entry in the test with MCC-13, in the test with MCC-26, with C33A, in the test with CAOV3, with CASKI and in the test with Es-2 was “inactive” each time. The Potency entry in the test on HeLa, in the test with Hek293T [2], in the test on JEG-3 and in the test on OV90 was “inactive” in each case.
